Screening results (PubChem BioAssay)
This is a sample that favours compounds with a hit; in the whole collection about 2.7% have one here.
HepG2 viability – HepG2 cytotoxicity, counter-screen for TGF-b inhibitors; HepG2 CAGA-GFP viability, ATP luminescence, 18 h; Potency, µM (highest dose often 46.1 µM), inactives show at the top dose activity change, negative = cytotoxicity, actives largely listed as cytotoxic; hit rate 0.76% among 410,000; AID 588856
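CellTiter-Glo luminescence gave cytotoxicity after 18 hours at 37 degrees C. The cells were HepG2 CAGA-GFP in 1% FBS DMEM, stimulated with 500 pg/mL TGF-beta after compound addition. %Activity was normalised to no-cell wells (complete cell-killing) and DMSO (no toxicity), and curves were fitted and classified.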
ATXN2 expr inh – reduces ATXN2 reporter expression in HEK-293 cells | HEK-293 ATXN2-luciferase reporter, luminescence, 24 h | hit rate 0.72% among 360,000 | Potency, µM (titrated, usually from 57 µM), without a hit: at the highest dose activity change, negative = inhibition, actives largely listed as inhibitors | AID 1745845; also: % is scaled to controls: 0 for no effect and ±100 for the full control effect; nearly all actives have a fitted effect of over 55% in size
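ATXN2-luciferase reporter cells (luciferase flanked by upstream and downstream ATXN2 gene portions) were treated 24 h at 37 °C with compounds at up to 57 uM. SteadyGlo luminescence gave expression; GF-AFC fluorescence gave viability.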
TGFb SMAD3 inh – TGF-b pathway inhibition | HepG2 CAGA-GFP TGF-b/SMAD3 reporter, GFP fluorescence, 18 h; TGF-beta stimulated, 500 pg/mL final | Potency, µM (highest dose often 46.1 µM), for inactives: at the top dose activity, negative = inhibition, most hits filed as inhibitors | hit rate 1.2% among 410,000 | AID 588855; also: % is scaled to controls: 0 for no effect and ±100 for the full control effect; nearly all actives have a fitted effect of over 65% in size
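First, reporter cells (HEPG2 CAGA-GFP) rested 2 h at 37 degrees C. Next, compounds were pinned in and TGF-beta added to 500 pg/mL final. After 18 h, GFP was imaged per cell and summed per well.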
ATXN viability – viability counter-screen for ATXN expression inhibitors. S2 cells (HEK-293 line with an ATXN2-luciferase reporter) viability, CellTiter-Fluor protease fluorescence, 24 h. Potency, µM (doses to about 56.7 µM), usual class: cytotoxic. hit rate 0.49% among 400,000; also: nearly all actives have a fitted effect of over 40% in size
12-LOX inh – inhibitors of human 12S-lipoxygenase ALOX12; P18054; Potency, µM (titrated, usually from 108 µM), for inactives: at the top dose activity change, negative = inhibition, actives largely listed as inhibitors; hit rate 1.1% among 580,000; purified 12hLO, xylenol orange hydroperoxide absorbance; also: % is scaled to controls: 0 for no effect and ±100 for the full control effect
Target sequence (P18054 whole entry, looked up): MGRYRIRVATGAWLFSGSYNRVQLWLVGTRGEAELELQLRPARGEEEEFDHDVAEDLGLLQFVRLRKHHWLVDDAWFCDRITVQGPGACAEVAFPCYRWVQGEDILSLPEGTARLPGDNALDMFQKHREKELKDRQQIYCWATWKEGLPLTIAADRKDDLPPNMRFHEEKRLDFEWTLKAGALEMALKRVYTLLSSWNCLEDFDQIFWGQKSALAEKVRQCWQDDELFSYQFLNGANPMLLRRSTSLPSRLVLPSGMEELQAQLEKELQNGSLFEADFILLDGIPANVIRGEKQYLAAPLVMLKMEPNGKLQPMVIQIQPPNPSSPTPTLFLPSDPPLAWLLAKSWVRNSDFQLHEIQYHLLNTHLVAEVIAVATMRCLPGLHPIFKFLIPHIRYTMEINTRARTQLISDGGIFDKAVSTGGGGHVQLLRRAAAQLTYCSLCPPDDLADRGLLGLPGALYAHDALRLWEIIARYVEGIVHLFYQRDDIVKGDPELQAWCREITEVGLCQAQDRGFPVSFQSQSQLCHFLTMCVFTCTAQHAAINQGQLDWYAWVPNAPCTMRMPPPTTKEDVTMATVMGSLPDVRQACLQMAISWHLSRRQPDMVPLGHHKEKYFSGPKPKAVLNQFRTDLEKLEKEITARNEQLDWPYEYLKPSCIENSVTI
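Purified human 12hLO at 150 nM in 25 mM Hepes, 0.01% Triton X-100, pH 7.0, preincubated 15 min at room temperature with compound. Reaction started with 40 uM arachidonic acid, 30 min at room temperature. Hydroperoxide measured by Fe-xylenol orange, 573/405 nm absorbance ratio.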
Numbers without * were called inactive; i = inactive; u = inconclusive; x = no result shown; ! = not confirmed by another sample; [ ] = another dose, or the depositor's remark. Calls follow the shape of the dose curve; as a rule, active = well fitted curve in the direction sought with a large enough effect; inconclusive = small, poorly fitted or top-dose-only effect, or another doubt; inactive = no such curve, though single readings can be large; an effect the other way counts as inactive or inconclusive. Potency is read from the fitted curve at half-maximal effect.

SMILES	HepG2 viability	ATXN2 expr inh	TGFb SMAD3 inh	ATXN viability	12-LOX inh
CCC(C)(C)c1ccc(O)cc1	-2%	-15%	11%	i	12%
C=C[C@H]1CN2CC[C@H]1C[C@@H]2CNC(=O)Nc1cccc(C#N)c1	x	x	x	x	18%[176 µM]
CCOC(=O)c1cnc(N2CC2)nc1N	-3%	16µM*	-8%	28µM*	11%
O=S(=O)(NC[C@H]1C[C@@H]2CCN1C[C@@H]2CN1CCCC1)c1ccc(Cl)cc1	x	x	x	x	11%[176 µM]
COc1ccc([C@H]2C[C@@H](O)[C@@H](O)[C@@H]2NCC2CCCC2)cc1	x	x	x	x	1%[176 µM]
CCOC(=O)COc1ccc(/C=C2\C(=O)NC(=S)N(c3ccc(OC)cc3)C2=O)cc1OC	2%	-1%	10%	i	0%
O=c1[nH]sc2cc(F)ccc12	1%	-31%	u	i	40µM*
Cc1cccc(-n2c(/C=C/c3cccc4ccccc34)nc3ccccc3c2=O)c1	-34%	x	u	x	7%
CCOC(=O)c1c(-n2c(C)cc(C=C3C(=O)NC(=O)NC3=O)c2C)sc2c1CCCC2	-18%	u	-14%	i	-20%
O=C1NC(=O)C(=Cc2ccc(SC3CCCCC3)o2)C(=O)N1	-59%	18µM*	u	x	22µM*
O=C(CF)N(O)c1ccc(C=Cc2ccccc2)cc1	-40%	u	7.1µM*	u	-3%
COc1cccc(NP(=O)(Oc2ccccc2Cl)Oc2ccccc2Cl)c1	-55%	u	u	u	3%
CC1=C(C(=O)O)N2C(=O)C(NC(=O)CCCC(=O)O)C2SC1 (stereo not drawn)	0%	27%	6%	i	28µM*
CN1CCC(c2c[nH]c3ccc(O)cc23)CC1	2%	2%	16%	i	0%
O=Cc1cn(Cc2ccc([N+](=O)[O-])cc2)c2ccccc12	-3%	u	2.2µM*	i	-2%
CC12CCC3C(CCC4(O)CC(O)CCC34C=O)C1(O)CCC2C1=CC(=O)OC1 (stereo not drawn)	-39%	1.8µM*	u	u	-3%
C[C@H]1O[C@@H](OC2CC[C@]3(C=O)[C@H]4CC[C@]5(C)[C@@H](C6=CC(=O)OC6)CC[C@]5(O)[C@@H]4CC[C@]3(O)C2)CC2OC(C)(C)OC21 (stereo partly drawn)	-57%	x	2µM*	u	129%
O=C(C[C@@H]1NCCC[C@@H]1O)Cn1cnc2ccccc2c1=O	x	x	x	x	7%
CN(C)c1ccc(C(=O)NC[C@H]2C[C@@H]3CCN2C[C@@H]3CN2CCN(c3ccc(F)cc3)CC2)cc1	x	x	x	x	63%
CCC(CC)c1cc([C@H]2CN3CC[C@H]2C[C@@H]3CNC(=O)COc2ccccc2)nc(-c2ccncc2)n1	x	x	x	x	0%
O=S(=O)(c1ccccc1)N1[C@H]2CC[C@@H]1c1cncnc1C2	x	x	x	x	24%
COc1ccc(-c2cccc3c2CCNC3)cc1OC	x	x	x	x	30%
C=CCCC[C@@H]1OC(=O)CNC(=O)C([C@@H](C)CC)NC(=O)[C@@H]2CCCN2C(=O)C([C@@H](C)CC)OC(=O)[C@H](Cc2ccccc2)N(C)C(=O)[C@H](C(C)C)NC(=O)C1(C)C (stereo partly drawn)	-31%	32µM*	10µM*	u	-1%
Cc1cccc(-n2c(/C=C/c3ccccc3O)nc3ccccc3c2=O)c1	-22%	x	11µM*	x	-42%
C[C@]12CCC3C(CCC4=CC(O)CC[C@@]43/C=N/O)C1(O)CCC2C1=CC(=O)OC1 (stereo partly drawn)	-53%	u	7.9µM*	i	0%
SMILES	HepG2 viability	ATXN2 expr inh	TGFb SMAD3 inh	ATXN viability	12-LOX inh
COc1cc2c(cc1OCc1ccc(Cl)cc1)N(Cc1ccccc1)CC21CCN(C(C)=O)CC1	x	x	x	x	32µM*
c1ccc(CCCN2CCN(CCOC(c3ccccc3)c3ccccc3)CC2)cc1	11µM*	27µM*!	u	u	u
O[C@H]1[C@H](NC2CCOCC2)[C@@H](C2CCCCC2)C[C@H]1O	x	x	x	x	-3%[176 µM]
CN(C)C(=O)Oc1ccc2c(=O)c(-c3ccc(Br)cc3)coc2c1	x	x	x	x	6%
CC(=O)O[C@H]1CC[C@]2(C=O)C3CC[C@]4(C)[C@@H](C5=CC(=O)OC5)CC[C@]4(O)C3CC[C@]2(O)C1 (stereo partly drawn)	-34%	x	11µM*	x	x
O=c1cc(-c2ccc(O)c(O)c2)oc2cc(O)cc(O)c12	14%	25%	u	u	10µM*!
CN1C2CCC1/C(=C/c1ccccn1)C(=O)/C2=C\c1ccccn1	10µM*	u	2.8µM*	u	17%
O=c1c2ccccc2nc(/C=C/c2ccccc2)n1-c1ccc(O)cc1	-28%	-37%	u	u	8%
O=C(O)c1cccc2c1NC(c1cccc([N+](=O)[O-])c1)C1CC(Sc3ccccc3[N+](=O)[O-])C(Cl)C21 (stereo not drawn)	-8%	-14%	-4%	i	8.9µM*
O=C1C2CC=CCC2C(=O)N1SC(Cl)(Cl)Cl (stereo not drawn)	x	x	x	x	40µM*
c1ccc(CNC2(c3nnnn3-c3ccccc3)CCCCC2)cc1	x	x	x	x	15%
O=Cc1cn(Cc2ccccc2[N+](=O)[O-])c2ccccc12	10%	-29%[11.3 µM]	u	i	-2%
CC(C)N1CCN(c2oc(C3CC3)nc2C#N)CC1	x	x	x	x	-32%
C=CC[C@@H](CC/C=C/C=C/CC/C=C\[C@@H]1CSC([C@@H]2C[C@@H]2C)=N1)OC	-59%	u	14µM*	x	x
Cc1ccc(-c2nn(Cc3ccccc3)cc2C=O)cc1	-8%	22%	-19%	i	2%
C=C[C@H]1CN2CC[C@H]1C[C@@H]2CNS(=O)(=O)c1ccc(C)cc1	x	x	x	x	-1%[176 µM]
Cc1ncc2c(n1)C[C@@H]1CC[C@H]2N1C(=O)c1ccccc1F	x	x	x	x	10%
COc1cccc(CN(C)C[C@@H]2OCc3ccccc3-c3c(n(C)c4ccccc34)C(=O)N([C@@H](C)CO)C[C@H]2C)c1	20µM*	u	u	28µM*	-4%
COc1ccc(N2C(=O)/C(=C/c3ccc(OC)c(OC)c3)C(=O)NC2=S)cc1	0%	-11%	-3%	i	50µM*
